PLCb3 inh: inhibitors of human phospholipase C beta3; Q01970; Purified PLC-beta3, fluorogenic substrate, fluorescence; inhibition, % at 12.2 µM; hit rate 0.18% among 370,000; AID 720704; in the data active = inhibition above about 11%
GC-A act: GC-A (human) enzyme activation; P16066; activation, % at 10 µM; HEK293 GC-A cells, cGMP TR-FRET, EC30 ANP; 0% at EC30 ANP, 100% saturating ANP; hit rate 0.14% among 370,000; in the data active = activation above about 40%
Target sequence (P16066 whole entry, looked up): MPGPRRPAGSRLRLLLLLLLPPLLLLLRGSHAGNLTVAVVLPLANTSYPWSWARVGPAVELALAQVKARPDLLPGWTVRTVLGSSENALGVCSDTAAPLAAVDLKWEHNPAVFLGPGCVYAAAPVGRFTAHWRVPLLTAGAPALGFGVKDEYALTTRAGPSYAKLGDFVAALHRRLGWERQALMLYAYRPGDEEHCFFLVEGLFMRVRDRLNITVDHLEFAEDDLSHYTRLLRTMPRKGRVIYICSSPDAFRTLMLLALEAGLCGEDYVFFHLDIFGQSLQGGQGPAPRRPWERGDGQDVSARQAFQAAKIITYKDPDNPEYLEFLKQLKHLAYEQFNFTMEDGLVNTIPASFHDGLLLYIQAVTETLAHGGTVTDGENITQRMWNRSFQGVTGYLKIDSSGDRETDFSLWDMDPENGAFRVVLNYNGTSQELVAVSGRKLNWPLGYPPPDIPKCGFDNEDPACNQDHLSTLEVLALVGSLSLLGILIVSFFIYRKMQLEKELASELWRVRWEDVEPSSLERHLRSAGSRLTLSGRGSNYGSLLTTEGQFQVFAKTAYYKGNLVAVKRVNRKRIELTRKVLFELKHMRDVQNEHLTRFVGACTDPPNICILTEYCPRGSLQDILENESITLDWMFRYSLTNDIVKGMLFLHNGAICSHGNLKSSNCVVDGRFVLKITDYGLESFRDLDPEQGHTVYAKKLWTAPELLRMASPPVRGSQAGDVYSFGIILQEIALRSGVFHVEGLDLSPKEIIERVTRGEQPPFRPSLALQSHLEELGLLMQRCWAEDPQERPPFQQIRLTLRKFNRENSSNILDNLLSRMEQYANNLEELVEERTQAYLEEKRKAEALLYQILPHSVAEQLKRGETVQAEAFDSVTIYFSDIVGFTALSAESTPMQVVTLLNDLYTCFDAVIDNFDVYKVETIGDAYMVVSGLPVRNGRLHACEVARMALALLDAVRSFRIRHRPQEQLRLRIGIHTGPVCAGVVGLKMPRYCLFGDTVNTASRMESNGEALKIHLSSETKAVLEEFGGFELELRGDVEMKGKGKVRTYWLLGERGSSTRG
PLC-gamma1 inh: blocks human PLC-gamma1 enzyme activity; purified PLC-gamma1, fluorogenic substrate, fluorescence; inhibition, % at 12.2 µM; hit rate 0.84% among 370,000; P19174; in the data active = inhibition above about 9.5%
NPR2 activator: GC-B (human) receptor activation. P20594. HEK293-GC-B cells, CNP EC30, cGMP TR-FRET; 0% at EC30 CNP, 100% saturating CNP. activation, % at 10 µM. hit rate 0.11% among 370,000;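 active = activation at 10 µM reaching about 35% in either raw or pattern-adjusted values, limit read from the data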
A number is an active result; 0 = inactive; - = not tested or not shown; ! = not active in a repeat. Rows were chosen to be rich in hits. Some 1.2% of all compounds tested hit in one or more screens of this group.

SMILES	PLCb3 inh	GC-A act	PLC-gamma1 inh	NPR2 activator
Cc1nc2ccc(NC(=O)Cc3ccc(Br)cc3)cc2s1	0	0	0	0
Cc1[nH]c2ccccc2c1/C=N/NC(N)=S	0	0	0	0
Cc1ccc2sc(NC(=O)C3CC3)nc2c1C	0	55.3	0	0
O=C(/C=C/c1ccccc1)N1CCC[C@H]1CO	0	0	0	0
COc1ccc(CCNC(=O)Cn2nnc(-c3ccccc3F)n2)cc1OC	0	-	9.9	-
Cc1ccc(N=Nc2ccc(O)c(P(=O)(c3ccccc3)c3ccccc3)c2)cc1	0	49.8	0	0
O=C(N=C1SC2CS(=O)(=O)CC2N1Cc1ccc(Cl)cc1)C1CC1 (stereo not drawn)	0	0	0	0
COc1ccc(CC(=O)Nc2sc3c(c2C#N)CC(C)(C)NC3(C)C)cc1OC	0	0	0	37
CC(C)(C)c1ccc(S(=O)(=O)N(CCCN2CCOCC2)Cc2cccs2)cc1	0	0	10!	0
CCNC(=S)N/N=C/c1cn(Cc2ccccc2F)c2ccccc12	0	40.8	0	43.7
CCOC(=O)COc1ccc(/C=C2\NC(=S)N(CC)C2=O)cc1	0	44	0	51
CC(OC(=O)Cn1cnc2ccccc2c1=O)C(=O)N(C)c1ccccc1 (stereo not drawn)	0	0	0	0
O=C1N[C@@H](Cc2ccccc2)COC(=O)[C@H](Cc2ccc(F)cc2)CC/C=C/C[C@H]1CC(=O)N(CCO)Cc1ccccc1	0	0	0	0
O=C(COC(=O)c1ccc(Br)o1)NCCc1ccccc1	0	0	0	0
CC(C)(C)n1ncc2c(=O)n(Cc3c(F)cccc3Cl)cnc21	0	0	0	40
Cc1ccc(Cl)cc1N1CCN(C(=O)C(C)n2ncn3cccc3c2=O)CC1 (stereo not drawn)	0	0	0	0
COc1cccc(CSc2nnc(-c3ccncc3)n2N)c1	0	0	0	0
Cc1cc(-c2cccs2)c(C#N)c(=S)[nH]1	0	40	0	0
O=C(Nc1cccc(C(F)(F)F)c1)c1csc([C@@H]2O[C@H](CO)[C@@H](O)[C@H]2O)n1	0	0	0	0
O=C(Nc1nc2c(Cl)ccc(Cl)c2s1)C1CC1	0	60.6	0	0
Cc1nc(-c2ccc(Cl)cc2)sc1C(=O)NNC(=O)C(C)C	0	43	0	0
COc1ccc(F)cc1-c1cc(C(=O)N2CCc3ccccc3C2)[nH]n1	11	0	11	0
CC(C)C(=O)Nc1ccc2oc(-c3cc(F)c(F)cc3Cl)nc2c1	0	0	0	0
CCOc1ccc(S(=O)(=O)N(C)CCO)cc1-c1nc2c(C(C)(C)C)nn(C)c2c(=O)[nH]1	0	59.4	0	67.3
Cc1ccc(NC(=S)N2CCN(C(=O)c3ccccc3)CC2)c(C)c1	0	0	0	0
SMILES	PLCb3 inh	GC-A act	PLC-gamma1 inh	NPR2 activator
CC1=C(C(=O)N2CCOCC2)C(c2c(C)cc(C)cc2C)NC(=S)N1 (stereo not drawn)	0	0	0	0
CC(=O)c1sc(-c2ccc(Cl)cc2)nc1C	0	-	0	-
Cc1ccc(S(=O)(=O)ON2C(=O)c3ccccc3C2=O)c(C)c1	0	41	0	46
CC1(C)OC(=O)C(=Cc2ccc(-c3ccc(S(N)(=O)=O)cc3)o2)C(=O)O1	0	40	0	0
CCN1C(=S)N[C@@H](c2cccs2)C(C(=O)OC)=C1C	0	0	0	35.0
COCCCNC(=O)C[C@H]1C[C@H](C(=O)N2CCCCC2)[C@@]2(CCc3ccccc3)c3[nH]c4ccc(Cl)cc4c3CCN2C1=O	0	0	0	0
COc1ccc(NC(=O)Cc2c(Cl)cccc2Cl)cn1	0	0	0	0
O=C(/C=C/c1cccs1)c1ccc([N+](=O)[O-])cc1	0	0	0	0
CCc1nnc(N/N=C/c2c(C)[nH]c3ccccc23)n1N	0	0	10.5	0
CCCNC(=O)c1c(O)c2c([nH]c1=O)CCCC2	0	0	0	0
Clc1ncnc2c1oc1ccccc12	0	53	0	0
O=c1[nH]cnc2c1nnn2Cc1ccccc1	0	0	0	0
COc1ccc(NC(=O)c2cc(-c3cc(F)ccc3OC)n[nH]2)c(C)c1	0	55	0	71
COc1ccc(OC)c(NC(=O)C(CC(=O)O)Cc2ccc(Cl)cc2)c1 (stereo not drawn)	0	0	0	0
COc1cccc(Oc2cn[nH]c2-c2ccc(O)cc2O)c1	0	55	0	0
CC(=NNC(=S)Nc1ccccc1Cl)c1ccccn1	0	0	0	0
COC(=O)C1CCN(C(=O)COC(=O)C2CCN(S(=O)(=O)c3ccc4c(c3)OCCO4)CC2)CC1	0	0	0	0
CC(Oc1ccc(F)cc1)C(=O)NN (stereo not drawn)	0	0	0	0
CCCn1c(N)c(C(=O)CSc2nc(C)nc3sc(C)c(C)c23)c(=O)[nH]c1=O	0	41	0	0
O=c1ccc2cc3c([nH]c4ccc(Br)cc43)oc-2c1O	0	0	10	0
CCCNC(=O)COC(=O)c1ccc(OCC(=O)Nc2ccccc2OC)c(OC)c1	0	0	0	0
COc1cc(/C=N/NC(=O)C(Cc2c[nH]c3ccccc23)NC(=O)OCC(C)C)cc([N+](=O)[O-])c1O (stereo not drawn)	0	0	0	0
CN1CCN(C(=S)NCCc2ccccc2)CC1	0	0	0	0
Cc1ccccc1C(=O)N1CCC(C(=O)NC2CCCCCC2)CC1	0	0	0	0
N/C(=N\OC(=O)CCCOc1ccccc1)c1ccccc1	0	0	0	0
SMILES	PLCb3 inh	GC-A act	PLC-gamma1 inh	NPR2 activator
O=C(N/N=C/c1ccc(-c2ccc([N+](=O)[O-])cc2)o1)C(O)c1ccccc1 (stereo not drawn)	0	41.8	0	40.5
COC(=O)c1ccc(NCc2c(O)ccc(O)c2Br)cc1Cl	0	0	9.8	0
C(=C\c1ccccn1)/c1ccccn1	0	0	0	0
CCN1C(=O)/C(=C/c2ccc(C)s2)NC1=S	0	0	0	38
CC(=O)Nc1cc(-c2ccccc2Cl)cn2c(-c3ccc(S(C)(=O)=O)cc3)cnc12	0	0	0	43
C[C@H]1c2cccc(O)c2C(O)=C2C(=O)C3(O)C(O)=C(C(N)=O)C(=O)[C@@H](N(C)C)[C@@H]3[C@@H](O)[C@@H]21 (stereo partly drawn)	0	0	0	0
CC(OC(=O)c1ccco1)C(=O)Nc1ccc(C(F)(F)F)cc1 (stereo not drawn)	0	0	12	0
COC(=O)c1ccccc1NC(=O)Nc1ccc2c(c1)OCO2	0	0	0	0
O=C(O)c1cccnc1SCC(=O)N1CCCc2ccccc21	0	0	0	0
COCCNS(=O)(=O)c1ccc(OCC(=O)OC)c(Cl)c1	0	0	0	0
O=C(Nc1nc2c(Cl)c(Cl)ccc2s1)C1CC1	0	57.1	0	0
CCOCCOC(=O)COc1ccc2c(-c3ccccc3)cc(=O)oc2c1	0	51.7	0	0

Screening results from PubChem BioAssay.
